We go through 95 molecules from PubChem BioAssay AID1851 (National Center for Advancing Translational Sciences (NCATS), 2009).

Molecules are shown by their SMILES. Out of some 16,000 compounds screened, about 5,100 (32%) were called active. About 25% were inconclusive and are not listed. Calls follow the shape of the dose curve; as a rule, active = well fitted curve in the direction sought with a large enough effect; inconclusive = small, poorly fitted or top-dose-only effect, or effect the other way; inactive = no such curve, though single readings can be large or run the other way. The list shows a part of the results.
% is scaled to controls: 0 for no effect and ±100 for the full control effect.

For this test, the target named is Cytochrome P450 3A4 (Homo sapiens) (UniProt P08684). Kind of test: Cytochrome panel assay with activity outcomes. The following applies: recombinant CYP, pro-luciferin dealkylation, luminescence, p450-cyp3a4; series mostly up to 57.1 µM; activity, negative = inhibition: at the top concentration.
Sequence of Cytochrome P450 3A4 (Homo sapiens) (P08684 whole entry, looked up): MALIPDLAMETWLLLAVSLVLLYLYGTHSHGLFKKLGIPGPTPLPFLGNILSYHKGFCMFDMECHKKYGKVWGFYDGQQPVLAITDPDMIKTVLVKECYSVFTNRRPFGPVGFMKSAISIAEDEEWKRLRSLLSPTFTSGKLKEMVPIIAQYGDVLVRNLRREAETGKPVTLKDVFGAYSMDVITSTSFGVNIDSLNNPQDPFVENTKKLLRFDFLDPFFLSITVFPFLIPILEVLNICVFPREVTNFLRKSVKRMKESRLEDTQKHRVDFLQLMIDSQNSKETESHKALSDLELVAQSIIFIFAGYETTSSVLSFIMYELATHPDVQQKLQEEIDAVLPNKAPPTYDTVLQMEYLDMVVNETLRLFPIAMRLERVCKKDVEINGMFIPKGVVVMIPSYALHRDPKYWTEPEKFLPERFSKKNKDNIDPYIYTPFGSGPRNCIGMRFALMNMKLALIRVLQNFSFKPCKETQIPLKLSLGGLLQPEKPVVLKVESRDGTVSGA
As for `CO[C@@H](C(C)C)[C@@H](C)[C@@H]1OC(=O)C[C@@H]1O`, the activity, negative = inhibition was -9.77% [at 11.4 µM] (inactive).
As for `C/C(=C\C(=O)c1ccc(Br)cc1)NCc1ccc2c(c1)OCO2`, the AC50 (usually the concentration giving half of the maximal activity seen) is 2.51 µM (active).
As for `Cn1c(-c2ccc3c(c2)OCO3)cnc1NCc1ccccc1`, the AC50 was 7.94 µM (active).
Regarding `CCOc1cc(/C=N/NC(=O)CNc2cccc(C)c2)ccc1OC(=O)c1ccccc1`, the “activity, negative = inhibition” value is 23.3% (inactive).
As for `CCCCSc1ccc2nc(-c3ccc(C#N)cc3)cn2c1`, the activity, negative = inhibition was 20.1% [at 2.29 µM] (inactive).
For `CCCCn1c(SC(C)C(N)=O)nc2cc(C(=O)OC)ccc2c1=O` (stereo not given), the “activity, negative = inhibition” value is -24% (inactive).
Take `FC(F)(F)c1ccccc1-c1cc(NCc2cccs2)ncn1`: the “activity, negative = inhibition” value is -27.4% (inactive).
On to `COc1ncc2nc(CCc3ccccc3)c(=O)n(C)c2n1`, for which the “activity, negative = inhibition” value is 0.537% (inactive).
The same measure, in the same setting: with `O=C(OCc1ccc(Cl)cc1Cl)c1cccnc1Cl` the figure was -0.666% (inactive).
Turning to `Cc1ccc(NC(=O)CCC(=O)NNC(=O)c2cccs2)c(C)c1`, the activity, negative = inhibition was -1.38% [at 2.29 µM] (inactive).
Regarding `FC(F)(F)c1ccccc1-c1nc(NCc2cccs2)c2ccccc2n1`, the AC50 was 3.98 µM (active).
Turning to `O=C(O)c1ccc(C(=O)O)c(C(=O)O)c1.[NH-][C@@H]1CCCC[C@@H]1[NH-].[Pt]`, the activity, negative = inhibition is 18.9% [at 11.4 µM] (inactive).
For `Cc1ccc(C)n1CCN1CCN(CC(=O)Nc2cc(C(F)(F)F)ccc2Cl)CC1`, the AC50 is 25.1 µM (active).
As to `COc1ccc(-n2c(C)cc(C=O)c2C)cc1Cl`, the activity, negative = inhibition was 6.7% [at 2.29 µM] (inactive).
For `CCS(=O)(=O)N1CCC(C(=O)NCc2cccnc2)CC1`, the activity, negative = inhibition was -2.97% [at 2.29 µM] (inactive).
For `Nc1ncnc2c1ncn2C[C@@H](O)C(=O)O`, the activity, negative = inhibition is 1.58% [at 11.4 µM] (inactive).
Consider `O=c1[nH]c2cc3c(cc2cc1CN(CCCO)Cc1nnnn1Cc1ccc(F)cc1)OCO3`, for which the AC50 was 3.16 µM (active).
Turning to `COc1ccc(N2C(=O)CSC2c2cccc(F)c2)c(OC)c1` (stereo not given), the AC50 was 12.6 µM (active).
`COCCn1c(=O)c(-c2ccccc2)nc2cnc(Oc3ccc(OC)cc3)nc21`: the AC50 is 1 µM (active).
`CC(=O)NCCNc1ncnc2ccc(-c3ccccc3Cl)cc12`: the concentration at half-maximal activity (AC50) is 15.8 µM (active).
For `O=C(O)c1ccc([N+](=O)[O-])c(P(=O)(O)O)c1`, the activity, negative = inhibition is -2.76% [at 11.4 µM] (inactive).
Regarding `Fc1ccc(SCCc2ccncc2)cc1`, the AC50 was 3.55 µM (active).
With `COc1ccc(Oc2ncc3nc(-c4cccc(C#N)c4)c(=O)n(Cc4cccc(OC)c4)c3n2)cc1`, the AC50 was 2 µM (active).
Regarding `CCOC(=O)Nc1ccc(C(=O)NCC2CCCO2)cc1` (stereo not given), the “activity, negative = inhibition” value is 0.318% (inactive).
On the same count and under the same terms, the same measure for `c1ccc2c(c1)nnn2CN1CCOCC1`: -7.23% [at 11.4 µM] (inactive); for `CCNC(=S)NNC(=O)c1cccc(Br)c1`: -9.08% (inactive).
On to `NCC[C@H]1CCC[C@H](CCN)N1`, for which the “activity, negative = inhibition” value was 0.169% (inactive).
Take `Cc1ccc(CSc2nnc3c(n2)OC2(Nc4ccccc4-3)C(=O)Nc3ccc(F)cc32)cc1` (stereo not given): the activity, negative = inhibition was -12.4% [at 2.29 µM] (inactive).
In the case of `CCOC(=O)N1CCC(NC(=O)CCC(=O)N2CC(C)Oc3ccc(C)cc32)CC1` (stereo not given), the AC50 is 8.91 µM (active).
Regarding `Cc1ccc(-c2nc3ccccc3o2)cc1NC(=O)Cc1cccs1`, the “activity, negative = inhibition” value is 28.9% (inactive).
On to `NCCCCCc1nnc(SCc2ccccc2Cl)o1`, for which the “activity, negative = inhibition” value was -28.1% (inactive).
With `N#CCCn1c(=O)c(-c2ccc(F)cc2)nc2cnc(OCc3ccccc3)nc21`, the AC50 is 15.8 µM (active).
As for `COC(=O)C1=C(C)OC(N)=C(C#N)C1C1CCCCC1` (stereo not given), the concentration at half-maximal activity (AC50) was 7.08 µM (active).
Turning to `COc1ccc(-c2nsc3c(N4CCCCC4)ncnc23)cc1`, the “activity, negative = inhibition” value is 8.86% (inactive).
Consider `COc1cc2c(cc1OC)C(C(=O)Nc1ccccn1)C(c1cccnc1)N(C)C2=O` (stereo not given), for which the activity, negative = inhibition was -22% [at 11.4 µM] (inactive).
Turning to `CCOC(=O)CSC1=C(C#N)C(c2sccc2C)C(C(C)=O)=C(C)N1` (stereo not given), the activity, negative = inhibition is 19% [at 2.29 µM] (inactive).
In the case of `O=S(=O)(N/N=C\C=C\c1ccccc1)c1ccc(Br)cc1`, the AC50 is 14.1 µM (active).
Turning to `Clc1ccc2c(NC3CCC(N4CCCCC4)CC3)ccnc2c1` (stereo not given), the “activity, negative = inhibition” value is -1.29% [at 11.4 µM] (inactive).
For the molecule `C[C@@H](CCCCC(=O)Nc1ccc(C(F)(F)F)cc1)NCCc1cnc[nH]1`, the AC50 is 5.01 µM (active).
Regarding `CN(C)C(=O)c1ccc(-c2ccc3ncnc(N4CCC(C(=O)O)CC4)c3c2)cc1`, the “activity, negative = inhibition” value was 1.85% (inactive).
For the molecule `CC(=O)c1c(O)cc(=O)n(-c2ccccc2)c1-c1cccc2ccccc12`, the “activity, negative = inhibition” value was 5.76% (inactive).
As for `Nc1c(S(N)(=O)=O)cc(S(N)(=O)=O)cc1S(N)(=O)=O`, the activity, negative = inhibition is -3.99% [at 11.4 µM] (inactive).
On the same count and under the same terms, the same measure for `O=C(O)c1ccccc1C1c2ccccc2Oc2ccccc21`: 26.1% [at 11.4 µM] (inactive).
Take `O=C(c1cnccn1)N1CCC2(CCCN(Cc3nccs3)C2)CC1`: the AC50 was 12.6 µM (active).
As to `CC(C)[C@H](N)c1nnc(SCc2ccc(Cl)cc2)o1`, the AC50 was 1.58 µM (active).
Turning to `COC(=O)c1ccc(C#CC(NP(=O)(c2ccccc2)c2ccccc2)c2ccccc2)cc1` (stereo not given), the “activity, negative = inhibition” value was -25.5% (inactive).
`CC1=NN(c2ccccc2)C(=O)/C1=C\c1c(C)[nH]n(-c2ccccc2)c1=O`: the “activity, negative = inhibition” value is -9.32% (inactive).
Turning to `Cc1cc(C2(c3cc(C)c(O)c(C(=O)O)c3)OS(=O)(=O)c3ccccc32)cc(C(=O)O)c1O`, the activity, negative = inhibition is 5.57% [at 11.4 µM] (inactive).
Consider `CCOC(=O)c1cncc(C(=O)O)c1`, for which the “activity, negative = inhibition” value is 1.77% [at 2.29 µM] (inactive).
Regarding `Cc1ccc(-c2nc3c(=O)n(C)c4ccccc4c3o2)cc1`, the AC50 was 7.08 µM (active).
Regarding `COc1ccc(NCc2nnc(SCc3ccccc3)n2-c2ccc(OC)cc2)cc1`, the AC50 is 5.01 µM (active).
As for `c1ccc(-c2ccc(N3CC[C@@]4(CCCNC4)C3)cc2)cc1`, the “activity, negative = inhibition” value is -22% (inactive).
`Cc1c(CCO)c(=O)n(-c2ccccc2)n1S(=O)(=O)c1c(Cl)cc(Cl)cc1Cl`: the AC50 was 4.47 µM (active).
`CCOC(=O)c1nnn(-c2nonc2N)c1-c1ccccc1`: the AC50 is 15.8 µM (active).
On the same count and under the same terms, with `O=c1c2ccccc2nnn1CSc1nnc(COc2ccc(Cl)cc2)n1Cc1ccco1` the figure was 12.6 µM (active).
`N#CCCn1cc(/C=N/O)c(-c2ccc(Cl)cc2)n1`: the AC50 was 12.6 µM (active).
For `CCNC(=O)CC1C(=O)N(c2ccc(F)cc2)C(=O)N1CCc1ccc(OC)cc1` (stereo not given), the AC50 was 7.08 µM (active).
For the molecule `COc1cccc(CNCCNC(=O)c2nonc2N)c1`, the “activity, negative = inhibition” value was 3.2% (inactive).
As for `C/C(CCN1CCCc2nc(C)c(C)cc21)=N\O[C@@H](C)c1cn([C@H](CO)Cc2ccccc2)nn1`, the AC50 was 2 µM (active).
Turning to `COC(=O)[C@@]1(Cc2ccccc2)[C@H]2c3cc(C(=O)N4CCCC4)n(Cc4cc(F)cc5c4OCOC5)c3C[C@H]2CN1C(=O)c1ccccc1`, the AC50 was 3.98 µM (active).
Regarding `c1ccc(CCc2nc(-c3ccccc3)no2)cc1`, the “activity, negative = inhibition” value was -24.8% (inactive).
For the molecule `COC(=O)c1ccccc1NC(=O)c1cc2nc(C3CC3)cc(C(F)(F)F)n2n1`, the “activity, negative = inhibition” value was -9.05% (inactive).
Regarding `CCOc1c2ccc(C(=O)NCCc3cccs3)cc2nn1CC`, the activity, negative = inhibition is -0.473% [at 2.29 µM] (inactive).
As for `CS(=O)(=O)N1CCC[C@@]2(CCN(c3ccccc3)C2)C1`, the AC50 was 12.6 µM (active).
As to `COC(=O)c1c(-n2c(C)cc(C=O)c2C)sc2c1CCCC2`, the AC50 was 7.08 µM (active).
On the same count and under the same terms, the same measure for `COCCn1c(=O)c(C)nc2cnc(Oc3ccc(OC)cc3)nc21`: 15.8 µM (active).
As for `O=P(O)(COc1ccccc1)COc1ccccc1`, the “activity, negative = inhibition” value was -4.02% (inactive).
For `CCNc1nc(NCC)nc(N(C)N)n1`, the “activity, negative = inhibition” value is -10.2% (inactive).
As to `CCOC(=O)CCN1C(=O)[C@H]2[C@H]3[C@H](O)[C@H](O)C/C(=N/OC[C@@H](O)COCc4ccco4)[C@@H]3CC[C@@H]2C1=O`, the activity, negative = inhibition is -16.7% [at 11.4 µM] (inactive).
As for `CCOC(=O)c1c(NC(=O)CSc2nnnn2C)sc(C)c1C`, the AC50 was 14.1 µM (active).
As to `Clc1ccc(-c2nnc(-c3ccccc3)c(N3CCSCC3)n2)cc1`, the “activity, negative = inhibition” value is -23.1% (inactive).
Regarding `N/C(=N\OC(=O)Cc1ccc(Cl)cc1)c1cccnc1`, the AC50 was 0.794 µM (active).
As for `Cc1noc(C)c1-c1ccc2ncnc(NCc3cccnc3)c2c1`, the AC50 was 2.51 µM (active).
With `Cc1noc(C)c1C(=O)OCC(=O)NC(c1ccccc1)c1ccccc1`, the activity, negative = inhibition was -8.57% [at 2.29 µM] (inactive).
As for `Cc1ccc(C2=NN(S(C)(=O)=O)C(c3cccs3)C2)cc1` (stereo not given), the activity, negative = inhibition was -2.01% [at 2.29 µM] (inactive).
With `Cc1ccc(C)c(-n2c(CNC(=O)c3ccco3)nnc2SCC(=O)N2CCc3ccccc32)c1`, the AC50 was 7.08 µM (active).
With `CC(C)c1ccc(O)c(NC(=O)c2ncn[nH]2)c1`, the AC50 is 10 µM (active).
Still for that read-out and setting: with `O=C1[C@H]2[C@H]3[C@H](O)[C@H](O)C/C(=N/OCc4ccccc4)[C@@H]3CC[C@@H]2C(=O)N1Cc1ccc2c(c1)OCO2` the figure was 2 µM (active); with `C=CCSc1ncccc1C(=O)NCc1ccc(C)cc1`, 11.2 µM (active).
Consider `COC(=O)N1CCC2(CC1)CN(c1cccc(-c3ccccc3)c1)C2`, for which the “activity, negative = inhibition” value was 4.17% (inactive).
On to `CN1CCN(c2ncnc3ccc(-c4ccccc4Cl)cc23)CC1`, for which the AC50 is 5.01 µM (active).
For the molecule `CC(=O)N(C)c1nnc(-c2cnccn2)s1`, the “activity, negative = inhibition” value is -0.972% (inactive).
For `NS(=O)(=O)c1ccc(CCNC(=O)C2CCCN2C(=O)OCc2ccccc2)cc1` (stereo not given), the AC50 was 12.6 µM (active).
For the molecule `CCCc1cc(=O)oc2cc(OCc3nn[nH]n3)ccc12`, the activity, negative = inhibition was -17.2% [at 2.29 µM] (inactive).
Same read-out and setting: the same measure for `CS(=O)(=O)N1CCC[C@@]2(CCN(C(=O)Nc3ccccc3)C2)C1`: -21.2% (inactive); for `C=CCOc1c2ccc(C(=O)NC3CCCc4ccccc43)cc2nn1C` (stereo not given): 3.25% [at 2.29 µM] (inactive).
Take `COc1ccc(CNc2ncncc2-c2ccc(C(=O)N(C)C)cc2)c(OC)c1`: the concentration at half-maximal activity (AC50) was 0.501 µM (active).
Turning to `Cc1noc(C)c1-c1nccc(N2CCN(C)CC2)n1`, the “activity, negative = inhibition” value was 1% (inactive).
For `Clc1ccccc1C(Nc1cnccn1)Nc1cnccn1`, the activity, negative = inhibition is -4.71% [at 11.4 µM] (inactive).
As to `FC(F)(F)c1cc(C(F)(F)F)c2ccc(N/N=C/c3cccc(Cl)c3)nc2n1`, the “activity, negative = inhibition” value is 5.99% (inactive).
Regarding `OC[C@@H]1O[C@@H](n2cnc3c(SCc4ccccc4)ncnc32)[C@@H](O)[C@H]1O`, the activity, negative = inhibition is 7.88% [at 11.4 µM] (inactive).
As for `COc1ccc(C2=NOC(C(=O)NCc3ccco3)C2)cc1OC` (stereo not given), the “activity, negative = inhibition” value is -25.1% (inactive).
As to `Fc1cccc(Cl)c1CSc1ncn[nH]1`, the AC50 was 4.47 µM (active).
Regarding `Cc1cc(C)cc(-n2nnnc2SCC(=O)Nc2nc(-c3ccc(F)cc3)cs2)c1`, the AC50 is 1.58 µM (active).
`O=C(NCCc1c[nH]c2ccccc12)C1CCN(c2nnc(N3CCCC3=O)s2)CC1`: the AC50 is 8.91 µM (active).
